From the supplement of paper PMC11732987, “Enantioselective OTUD7B fragment discovery through chemoproteomics screening and high-throughput optimisation” (Communications Chemistry, 2025)

Experiments:
Test in all cases: log2 ratio of Biotin-Ahx-Ub-VS probe labelling (fragment/DMSO); higher = less target engagement (more negative = stronger competition), active = hit call of the paper (q ≤ 0.05, log2 ratio ≤ -1)
Conditions in all cases: compound concentration: 200 uM; treatment time: 3 h
ALG13 = target: T1, ALG13 (UniProt Q9NP73)
T1 sequence (whole entry): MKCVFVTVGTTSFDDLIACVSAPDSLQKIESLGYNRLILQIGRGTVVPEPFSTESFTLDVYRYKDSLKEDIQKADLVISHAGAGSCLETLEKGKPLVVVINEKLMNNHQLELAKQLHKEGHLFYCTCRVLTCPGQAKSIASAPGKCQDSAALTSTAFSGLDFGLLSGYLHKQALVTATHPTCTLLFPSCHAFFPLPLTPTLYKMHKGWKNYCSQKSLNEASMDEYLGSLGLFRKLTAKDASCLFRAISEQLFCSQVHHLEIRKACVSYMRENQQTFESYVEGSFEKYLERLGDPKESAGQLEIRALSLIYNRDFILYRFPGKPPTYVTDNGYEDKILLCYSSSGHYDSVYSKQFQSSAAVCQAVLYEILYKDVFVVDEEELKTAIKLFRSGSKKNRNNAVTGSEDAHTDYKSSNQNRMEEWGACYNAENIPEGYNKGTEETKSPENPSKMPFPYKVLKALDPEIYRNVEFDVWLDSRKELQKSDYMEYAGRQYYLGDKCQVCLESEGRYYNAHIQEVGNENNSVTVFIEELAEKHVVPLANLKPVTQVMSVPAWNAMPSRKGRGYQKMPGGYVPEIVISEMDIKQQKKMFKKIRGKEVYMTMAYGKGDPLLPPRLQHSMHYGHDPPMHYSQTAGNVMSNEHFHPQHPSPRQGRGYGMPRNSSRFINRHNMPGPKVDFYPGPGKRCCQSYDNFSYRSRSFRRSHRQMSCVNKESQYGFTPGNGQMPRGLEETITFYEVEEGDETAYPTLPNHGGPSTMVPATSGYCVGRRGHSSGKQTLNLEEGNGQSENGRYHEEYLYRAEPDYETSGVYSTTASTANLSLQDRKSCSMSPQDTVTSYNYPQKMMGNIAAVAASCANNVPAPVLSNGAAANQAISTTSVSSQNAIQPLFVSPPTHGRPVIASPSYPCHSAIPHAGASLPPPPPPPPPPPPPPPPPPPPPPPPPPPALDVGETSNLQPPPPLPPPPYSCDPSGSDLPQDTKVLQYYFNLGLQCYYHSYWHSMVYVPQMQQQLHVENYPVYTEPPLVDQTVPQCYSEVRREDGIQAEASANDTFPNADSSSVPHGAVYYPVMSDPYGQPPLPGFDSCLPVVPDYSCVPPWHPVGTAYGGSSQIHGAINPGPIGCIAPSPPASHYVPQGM
Summary of the method: (§1)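 HEK293T lysate (495 µg per sample, in Tris/CHAPS/IGEPAL buffer with protease inhibitors) was treated in triplicate with fragment at 200 µM or with DMSO for 3 h. It was then treated with Biotin-Ahx-Ub-VS (0.5 µM final) for 1 h. Labelled DUBs were NeutrAvidin-enriched, digested with LysC and trypsin, and run by diaPASEF LC-MS/MS. Spectronaut label-free quantities were global-median-normalised. Values are average log2 ratios fragment/DMSO by unpaired t-test, using proteins with ≥2 unique peptides.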

ATXN3 = ATXN3 (UniProt P54252)
Sequence of ATXN3 (P54252 whole entry): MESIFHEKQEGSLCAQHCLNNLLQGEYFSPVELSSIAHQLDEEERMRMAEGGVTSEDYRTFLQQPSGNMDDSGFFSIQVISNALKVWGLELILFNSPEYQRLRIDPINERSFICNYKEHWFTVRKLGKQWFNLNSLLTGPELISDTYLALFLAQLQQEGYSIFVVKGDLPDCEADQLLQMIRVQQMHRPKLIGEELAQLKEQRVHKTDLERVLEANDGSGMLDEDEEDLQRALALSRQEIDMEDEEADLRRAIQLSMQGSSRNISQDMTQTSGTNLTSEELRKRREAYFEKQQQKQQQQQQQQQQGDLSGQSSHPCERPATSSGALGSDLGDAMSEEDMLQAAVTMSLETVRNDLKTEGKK
Summary of the method: as §1

BAP1 = target: T2, BAP1 (UniProt Q92560)
T2 sequence (whole entry): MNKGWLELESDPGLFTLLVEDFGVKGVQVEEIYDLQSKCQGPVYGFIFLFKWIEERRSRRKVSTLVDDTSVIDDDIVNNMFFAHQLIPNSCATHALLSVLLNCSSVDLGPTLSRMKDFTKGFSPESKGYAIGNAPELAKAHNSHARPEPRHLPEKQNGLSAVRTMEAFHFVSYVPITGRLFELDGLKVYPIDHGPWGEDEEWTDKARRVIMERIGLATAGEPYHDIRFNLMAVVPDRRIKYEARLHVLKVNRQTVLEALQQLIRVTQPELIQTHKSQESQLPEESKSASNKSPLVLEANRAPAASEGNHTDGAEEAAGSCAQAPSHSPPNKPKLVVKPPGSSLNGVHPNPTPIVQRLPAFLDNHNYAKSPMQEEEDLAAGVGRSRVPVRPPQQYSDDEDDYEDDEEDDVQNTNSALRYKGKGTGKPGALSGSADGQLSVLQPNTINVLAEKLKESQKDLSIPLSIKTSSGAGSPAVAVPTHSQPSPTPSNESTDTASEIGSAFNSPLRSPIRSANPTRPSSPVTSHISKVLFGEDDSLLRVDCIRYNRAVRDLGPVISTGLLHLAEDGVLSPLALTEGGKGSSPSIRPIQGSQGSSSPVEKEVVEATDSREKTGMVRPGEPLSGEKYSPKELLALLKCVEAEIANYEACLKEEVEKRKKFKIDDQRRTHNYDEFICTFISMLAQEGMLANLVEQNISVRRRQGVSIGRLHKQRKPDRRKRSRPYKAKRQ
Summary of the method: as §1

EIF3F = EIF3F (UniProt O00303)
Sequence of EIF3F (O00303 whole entry): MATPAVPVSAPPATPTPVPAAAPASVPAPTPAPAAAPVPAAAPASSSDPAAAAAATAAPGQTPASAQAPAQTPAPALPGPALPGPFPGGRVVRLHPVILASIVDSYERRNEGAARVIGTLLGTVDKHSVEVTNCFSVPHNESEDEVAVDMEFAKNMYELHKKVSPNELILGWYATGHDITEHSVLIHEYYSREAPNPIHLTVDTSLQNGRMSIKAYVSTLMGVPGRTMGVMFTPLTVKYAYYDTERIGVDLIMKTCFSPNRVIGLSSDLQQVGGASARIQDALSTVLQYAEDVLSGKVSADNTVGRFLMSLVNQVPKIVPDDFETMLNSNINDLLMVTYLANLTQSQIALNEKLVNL
Summary of the method: as §1

EIF3H = EIF3H (UniProt O15372)
Sequence of EIF3H (O15372 whole entry): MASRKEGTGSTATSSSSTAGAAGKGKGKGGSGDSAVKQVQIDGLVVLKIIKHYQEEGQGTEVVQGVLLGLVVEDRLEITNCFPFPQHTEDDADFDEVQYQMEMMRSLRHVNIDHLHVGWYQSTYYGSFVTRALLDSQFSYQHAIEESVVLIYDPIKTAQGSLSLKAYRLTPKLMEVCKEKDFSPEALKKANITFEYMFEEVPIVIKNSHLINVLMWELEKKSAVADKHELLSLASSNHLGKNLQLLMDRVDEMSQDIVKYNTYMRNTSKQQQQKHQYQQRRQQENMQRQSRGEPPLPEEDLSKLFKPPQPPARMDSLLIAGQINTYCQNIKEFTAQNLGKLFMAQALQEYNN
Summary of the method: as §1

FAM105A = target: T3, FAM105A (UniProt Q9NUU6)
T3 sequence (whole entry): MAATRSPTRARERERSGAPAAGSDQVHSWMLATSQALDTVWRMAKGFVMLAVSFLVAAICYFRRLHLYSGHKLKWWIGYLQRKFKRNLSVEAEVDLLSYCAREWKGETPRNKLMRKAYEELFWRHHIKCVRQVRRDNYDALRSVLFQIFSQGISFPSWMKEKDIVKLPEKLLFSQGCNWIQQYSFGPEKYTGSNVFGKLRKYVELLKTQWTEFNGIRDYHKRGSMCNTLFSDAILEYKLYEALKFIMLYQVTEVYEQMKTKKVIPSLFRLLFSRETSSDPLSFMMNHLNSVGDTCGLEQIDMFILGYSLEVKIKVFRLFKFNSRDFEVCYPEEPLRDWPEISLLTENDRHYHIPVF
Summary of the method: as §1

OTUB1 = OTUB1 (UniProt Q96FW1)
Sequence of OTUB1 (Q96FW1 whole entry): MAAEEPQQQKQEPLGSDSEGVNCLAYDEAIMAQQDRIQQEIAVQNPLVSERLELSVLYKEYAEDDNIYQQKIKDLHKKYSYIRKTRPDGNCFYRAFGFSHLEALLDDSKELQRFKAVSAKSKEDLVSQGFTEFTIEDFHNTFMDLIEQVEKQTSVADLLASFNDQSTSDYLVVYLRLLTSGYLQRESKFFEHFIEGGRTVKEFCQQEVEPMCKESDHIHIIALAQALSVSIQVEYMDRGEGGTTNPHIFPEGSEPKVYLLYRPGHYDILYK
Summary of the method: as §1

OTUD4 = target: T4, OTUD4 (UniProt Q01804)
T4 sequence (whole entry): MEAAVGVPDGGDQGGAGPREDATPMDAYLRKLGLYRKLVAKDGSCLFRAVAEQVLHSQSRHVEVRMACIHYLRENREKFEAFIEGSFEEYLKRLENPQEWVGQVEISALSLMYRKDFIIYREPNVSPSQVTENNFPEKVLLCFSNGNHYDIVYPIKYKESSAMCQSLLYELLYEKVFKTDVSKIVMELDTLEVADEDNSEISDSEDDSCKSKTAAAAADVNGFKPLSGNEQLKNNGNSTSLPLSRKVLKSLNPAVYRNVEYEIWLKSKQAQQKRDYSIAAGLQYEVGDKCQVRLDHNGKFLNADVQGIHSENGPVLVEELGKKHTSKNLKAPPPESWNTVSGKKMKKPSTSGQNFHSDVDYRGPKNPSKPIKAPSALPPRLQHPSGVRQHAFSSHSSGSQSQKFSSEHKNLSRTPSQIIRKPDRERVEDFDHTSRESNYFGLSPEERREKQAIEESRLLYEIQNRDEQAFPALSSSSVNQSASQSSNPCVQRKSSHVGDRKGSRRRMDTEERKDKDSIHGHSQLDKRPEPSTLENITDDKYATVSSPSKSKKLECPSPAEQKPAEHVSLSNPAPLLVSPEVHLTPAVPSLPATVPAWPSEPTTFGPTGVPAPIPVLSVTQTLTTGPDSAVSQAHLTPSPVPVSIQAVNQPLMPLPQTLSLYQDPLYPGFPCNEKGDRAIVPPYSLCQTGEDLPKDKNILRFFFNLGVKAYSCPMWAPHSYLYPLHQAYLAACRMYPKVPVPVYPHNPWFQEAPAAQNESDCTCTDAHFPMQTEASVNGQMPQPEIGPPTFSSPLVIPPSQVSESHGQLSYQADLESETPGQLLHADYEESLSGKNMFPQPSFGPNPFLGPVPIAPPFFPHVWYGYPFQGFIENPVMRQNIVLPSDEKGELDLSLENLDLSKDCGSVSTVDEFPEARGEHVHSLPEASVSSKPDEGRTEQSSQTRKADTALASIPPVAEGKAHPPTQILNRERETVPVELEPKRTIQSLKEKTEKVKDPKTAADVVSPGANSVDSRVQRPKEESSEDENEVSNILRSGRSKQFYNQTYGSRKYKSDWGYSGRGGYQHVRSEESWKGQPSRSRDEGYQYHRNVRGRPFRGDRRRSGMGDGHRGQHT
Summary of the method: as §1

OTUD5 = target: T5, OTUD5 (UniProt Q96G74)
T5 sequence (whole entry): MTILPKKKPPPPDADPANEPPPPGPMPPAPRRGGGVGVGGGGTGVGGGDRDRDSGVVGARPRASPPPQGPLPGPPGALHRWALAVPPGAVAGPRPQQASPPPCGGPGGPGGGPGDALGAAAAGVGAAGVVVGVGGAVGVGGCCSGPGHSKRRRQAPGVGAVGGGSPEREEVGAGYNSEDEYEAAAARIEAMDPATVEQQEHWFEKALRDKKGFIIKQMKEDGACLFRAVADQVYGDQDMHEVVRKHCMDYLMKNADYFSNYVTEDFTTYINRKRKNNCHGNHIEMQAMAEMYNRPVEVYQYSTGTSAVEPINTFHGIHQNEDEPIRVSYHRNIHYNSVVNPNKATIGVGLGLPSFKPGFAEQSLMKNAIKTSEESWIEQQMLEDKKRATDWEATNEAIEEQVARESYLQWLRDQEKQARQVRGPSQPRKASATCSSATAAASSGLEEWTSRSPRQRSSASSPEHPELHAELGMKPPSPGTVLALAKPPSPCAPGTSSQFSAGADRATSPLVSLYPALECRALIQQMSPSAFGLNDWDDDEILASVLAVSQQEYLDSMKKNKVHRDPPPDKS
Summary of the method: as §1

Measured: log2 ratio of Biotin-Ahx-Ub-VS probe labelling

C[C@@H](NC(=O)CCl)c1cccc(C#N)c1
active: BAP1 -2.8
inactive: ALG13 0.118 | ATXN3 -0.463 | EIF3F -0.345 | EIF3H 0.144 | FAM105A 0.148 | OTUB1 -0.229 | OTUD4 -0.372 | OTUD5 -0.284
